The record followed here is PubChem BioAssay (NCATS).

Results filed as inconclusive are left out. Unmarked numbers belong to inactive results. Active and inactive are the calls of the source. Calls follow the shape of the dose curve; as a rule, active = well fitted inhibition curve with a large enough effect; inconclusive = small, poorly fitted or top-dose-only effect; inactive = no such curve, though single readings can be large or run the other way.
% is scaled to controls: 0 for no effect and ±100 for the full control effect; potency is read from the fitted curve at half-maximal effect.

In the experiment the test system is Zika virus NS2B-NS3 protease (linked construct). In words: Primary screen NINDS Rhodamine qHTS for Zika virus inhibitors (AID 1347160). Also: nearly all actives have a fitted effect of over 55% in size. The conditions noted are these: purified NS2B-NS3 protease, Rhodamine110 substrate fluorescence; series mostly up to 57.1 µM; activity change, negative = inhibition: at the top concentration. The source says: Avindra Nath, Ph.D., National Institute of Neurological Disorders and Stroke (NINDS), Bethesda, MD
Radhakrishnan Padmanabhan, Ph.D., Georgetown University (GU), Washington D.C.
Zika Virus causes congenital defects, including microcephaly and is associated with Guillain-Barre syndrome, eningoencephalitis and myelitis in infected adult. […] Using a target-based approach, we hope to establish a screening paradigm to uncover novel, cell-active NS2B-NS3 protease (Zika Virus) specific inhibitors from NCATS' collection of small molecules using qHTS.
Four assay panel was created to identify potential Zika Virus inhibitors. Namely, (1) GU unlinked NS2B-NS3 AMC tagged protease qHTS, (2) GU unlinked NS2B-NS3 Rhodamine tagged protease qHTS, (3) NINDS linked NS2B-NS3 AMC tagged protease qHTS, (4) NINDS linked NS2B-NS3 Rhodamine tagged protease qHTS. Active compounds were re-acquired and re-screened to confirm inhibition. Inhibitors were further screened against various confirmatory and counterscreens in dose response format.
Early Translation Branch (ETB)
National Center for Advancing Translational Sciences (NCATS), Rockville, MD
National Institute of Health (NIH), Bethesda, Maryland
For the linked assay, Nath lab (NINDS) provided the purified linked NS2B-NS3 protease which is consists of hydrophilic domain of NS2B linked to the NS3 protease domain by a flexible (-[…]-) linker. Control compound aprotinin is obtained from Thermo Scientific (#78432; Waltham, Massachusetts). Rhodamine110 substrate ([N-Cbz]-Nle-Lys-Arg-Arg-Rhod110-Arg-Arg-Lys-Nle-[N-Cbz]) was purchased from either Genscript or Bachem.
1536-well Protease (Rhodamine110 Substrate) Assay:
Briefly, 3 microL of enzyme (25 nM final concentration), in assay buffer (10 mM Tris-HCl pH 8.0 with 0.01% Tween 20) were dispensed into a 1,536-well solid-bottom black plate (Greiner Bio One, Monroe, NC). Twenty-three nL of compounds (final concentration range 7.28 nM to 114 microM) or control Aprotinin (final concentration range 3.47 nM to 114 microM) were transferred via Wako Pin-tool (Wako Automation, Richmond, VA). Samples were incubated (room temperature, protected from light) for 15 minutes followed by a 1 microL Rhodamine110 substrate addition (1.5 microM final concentration). Plates were then immediately read on a ViewLux High-throughput CCD imager (PerkinElmer, Waltham, MA) equipped with FITC fluorescence optics (480(20) nm excitation, 540(25) nm emission), then incubated (room temperature, protected from light) for 15 minutes (~15% conversion). The change in fluorescence intensity over the 15-minute reaction period was normalized against no-inhibitor and no-enzyme controls and the resulting percent inhibition data were fitted to a 4-parameter Hill equation. Aprotinin was used as intraplate control.
In general terms: qHTS replaces the single test concentration by a dilution series.
As to `Cn1cnc(-c2cc3nccc(Oc4ccc(NC(=S)NC(=O)Cc5ccccc5)cc4F)c3s2)c1`, the “activity change, negative = inhibition” value was 63.2%. Take `C[C@@H](NC(=O)c1ncnc(N)c1Cl)c1ncc(C(=O)Nc2cc(C(F)(F)F)c(Cl)cn2)s1`: the call was inactive. With `O=C(CC12CC3CC(CC(C3)C1)C2)Nc1cccc2nc(NCCNCCO)ccc12`, the “activity change, negative = inhibition” value is 190%. On the same count and under the same terms, for `COc1ccc(-c2cc3nccn3c(Nc3ncccc3C(N)=O)n2)cc1OC` the value was 11.5%. `COc1cc(Nc2nc3ccccc3nc2NS(=O)(=O)c2ccc(NC(=O)c3ccc(C)c(OC)c3)cc2)cc(OC)c1`: the Potency was 3.16 µM (active). On to `COc1ccc(-c2nc3ccc(C4=NNC(=O)CC4C)cc3[nH]2)cc1` (stereo not given), for which the “activity change, negative = inhibition” value was 24.8%. The same measure, in the same setting: for `CC1CCN(c2cc(N3CCN(C)CC3)ccc2NC(=O)c2cc(C#N)c[nH]2)CC1` the value was 23.4%; for `CCc1cccc(CC)c1NC(=O)N1Cc2[nH]nc(NC(=O)c3ccc(N4CCN(C)CC4)cc3)c2C1`, 14.6%. Same read-out and setting: for `COc1nccc(-c2c(-c3ccc(F)cc3)ncn2C2CCC(O)CC2)n1` (stereo not given) the value was 13.4%. In the case of `CN1c2ccccc2C(=O)N2CCc3c([nH]c4ccccc34)C21` (stereo not given), the outcome was inactive. On to `CCN(CCO)CCCOc1ccc2c(Nc3cc(CC(=O)Nc4cccc(F)c4)[nH]n3)ncnc2c1`, for which the “activity change, negative = inhibition” value is 51.9%. Take `NC1(C(=O)N[C@@H](CCO)c2ccc(Cl)cc2)CCN(c2ncnc3[nH]ccc23)CC1`: the “activity change, negative = inhibition” value is 2.75%. Consider `Cc1cnc(-c2cc(N3CCN(C(=O)CCS(C)(=O)=O)CC3)ncc2Cl)c(C)c1`, for which the “activity change, negative = inhibition” value is 39.4%. For `C[C@@H](N)c1ccc(C(=O)Nc2ccnc3[nH]ccc23)cc1`, the molecule was called inactive. Regarding `Nc1ncnc2c1c(-c1cccc(OCc3ccccc3)c1)cn2C1CC(CN2CCC2)C1` (stereo not given), the “activity change, negative = inhibition” value is 534%. Same read-out and setting: for `Cc1cc(-c2ncc(CC(=O)Nc3ccc(-c4cnccn4)cn3)cc2C)ccn1` the value was 26.8%. Same read-out and setting: for `C=CC(=O)Nc1cccc(Sc2nc(Nc3ccc(N4CCN(C)CC4)cc3)ncc2Cl)c1` the value was 227%; for `COc1cc2nccc(Oc3ccc(NC(=O)Nc4cc(C)on4)c(Cl)c3)c2cc1OC`, 34.4%. As to `CN(C)CCCNC(=O)c1ccc(-c2cc(O)c3ncccc3c2)cc1`, the result was inactive.

In the case of `NC(=O)c1noc([C@H](CCCC2CCCCC2)CC(=O)NO)n1`, the call was inactive. For `O=C(CO)N1CCC(c2[nH]nc(-c3ccc(Cl)cc3)c2-c2ccncn2)CC1`, the “activity change, negative = inhibition” value was -18.8%. As for `CN(C)CCOc1cc(-c2cn[nH]c2)ccc1NC(=O)C1COc2ccccc2O1` (stereo not given), the molecule was classed as inactive. Consider `NS(=O)(=O)c1ccc(Nc2nc(OCC3CCCCC3)c3[nH]cnc3n2)cc1`, for which the “activity change, negative = inhibition” value was -3.31%. The same measure, in the same setting: for `Cc1nc2c([nH]1)CCN(C(=O)c1ccc(NC(=O)c3ccccc3-c3ccccc3)cc1)c1ccccc1-2` the value was 50.5%; for `CCC(=O)N1CCN(c2ccc(-n3c(=O)ccc4cnc5ccc(-c6cnc7ccccc7c6)cc5c43)cc2C(F)(F)F)CC1`, -4.81% [at 10.7 µM]; for `c1ccc(-c2oc3ncnc(NC[C@@H]4CCCO4)c3c2-c2ccccc2)cc1`, 5.56%.

Turning to `O=C(c1ccc(C(=O)N2CCC(N3CCCC3)CC2)c(Nc2ccccc2)c1)N1CCC(N2CCCC2)CC1`, the “activity change, negative = inhibition” value is 16.9%. The same measure, in the same setting: for `c1ccc(CNc2nc(N3CCOc4ccccc43)nc3c2CCCC3)cc1` the value was 21.6%. The same measure, in the same setting: for `C[C@@]1(c2cc(-c3cncnc3)c(F)cc2F)CCSC(N)=N1` the value was 43.3% [at 33.1 µM].

`C[C@@]1(C(=O)Nc2ccc(F)nc2)CCCN1c1nc(Nc2cc(C3CC3)[nH]n2)c2cccn2n1`: the “activity change, negative = inhibition” value was 8.71%.

Regarding `COc1cc2ncnc(Nc3cc(Br)c(O)c(Br)c3)c2cc1OC`, the “activity change, negative = inhibition” value was 13.6%. For `NC(=O)c1ccc(N(C(N)=O)c2c(F)cccc2F)nc1-c1ccc(F)cc1F`, the outcome was inactive.

Take `CC(C)CNc1ccnc(NCc2csc(-c3ccccc3)n2)n1`: the “activity change, negative = inhibition” value is 443%.

With `CNC1CCC(N(Cc2cccc(-c3ccncc3)c2)C(=O)c2sc3ccccc3c2Cl)CC1` (stereo not given), the “activity change, negative = inhibition” value is 357%.

In the case of `Cn1c(=O)c(-c2c(Cl)cccc2Cl)cc2cnc(Nc3cccc(C(=O)O)c3)nc21`, the “activity change, negative = inhibition” value was 9.85%. The same measure, in the same setting: for `O=C(Nc1ccc(OC(F)(F)F)cc1)c1sccc1NCc1ccnc2ccccc12` the value was -3.63%.

`CCNC(=O)c1noc(-c2cc(C(C)C)c(O)cc2O)c1-c1ccc(CN2CCOCC2)cc1`: the outcome was inactive. Regarding `Cc1nc(C(=O)NCC(=O)O)c(O)c2ccc(Oc3ccccc3)cc12`, the “activity change, negative = inhibition” value was -19.9%.

Turning to `CCN1C[C@H](C)n2c(c(O)c3c(=O)n(Cc4ccc(F)c(Cl)c4)nc(C(=O)NC)c32)C1=O`, the Potency entry is “inactive”. `O[C@@H](COc1cccc2ncccc12)CN1CCN(C2c3ccccc3[C@@H]3[C@H](c4ccccc42)C3(F)F)CC1` (stereo not given in full): the “activity change, negative = inhibition” value was 128%.
